The source of these data is PubChem BioAssay (Tox21).

The target in one assay is Aromatase (Homo sapiens) (UniProt P11511). Kind of assay: qHTS assay to identify aromatase inhibitors (AID 743083). Note: nearly all actives have a fitted effect of over 55% in size. Note: potency is the fitted concentration of half-maximal effect. Background: In qHTS, concentration-response curves come from the screen itself.
In assay [1] the target is Aryl hydrocarbon receptor (Homo sapiens) (UniProt P35869). Kind of assay: qHTS assay to identify small molecule that activate the aryl hydrocarbon receptor (AhR) signaling pathway (AID 743085).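 Note: HG2L7.5c1 human HepG2 liver cells with stably integrated DRE-driven firefly reporter; nearly all actives have a fitted effect of over 15% in size.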 A digest of the protocol:
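Stably transfected human liver carcinoma cells (HG2L7.5c1; 20 DRE-firefly luciferase) were incubated 5 h, dosed, and kept 24 h at 37C. Agonism was scored from increased luciferase luminescence.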

A short description of assay [2]: qHTS assay to identify small molecule antagonists of the retinoic acid receptor (RAR) signaling pathway (AID 1159552; note: nearly all actives have a fitted effect of over 50% in size). A digest of the protocol:
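Test chemicals and DMSO controls were pin-transferred onto C3RL4 cells a day after seeding; retinol (1 uM final) followed at once. Luminescent reporter output was quantified after 6 hr of co-incubation and 30 min with detection reagent.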

The target of assay [3] is Acetylcholinesterase (Homo sapiens) (UniProt P22303). As to the kind of experiment: Acetylcholinesterase (AChE) small molecule antagonists: colormetric cell-based qHTS assay (AID 1347395; calls by dose curve; note: nearly all actives have a fitted effect of over 30% in size). A digest of the protocol:
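After overnight attachment at 37 C, SH-SY5Y cells get 30 min compound exposure; detection cocktail (acetylthiocholine, DTNB) then incubates 90 min at 37 C, and absorbance reflects AChE-generated thiocholine.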

Assay [4] has the same target. As to the kind of experiment: Acetylcholinesterase (AChE) small molecule antagonists: enzyme-based qHTS assay (AID 1347397; calls by dose curve; note: nearly all actives have a fitted effect of over 55% in size). Conditions: Potency: AChE enzyme activity inhibition; outcome: AChE enzyme activity inhibition. The procedure, abridged:
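Recombinant human AChE, dispensed at 50 mU/mL, was preincubated with Tox21 10K compounds or DMSO vehicle for 30 min at room temperature. DTNB plus acetylthiocholine was then added, and thiocholine was measured colorimetrically after a further 10 min.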

Assay [5] shares this target. As to the kind of experiment: Acetylcholinesterase (AChE) small molecule antagonists: fluorescence cell-based qHTS assay (AID 1347398; calls by dose curve; note: nearly all actives have a fitted effect of over 50% in size). To be noted: Potency: AChE activity; outcome: AChE activity. A digest of the protocol: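 Human SH-SY5Y cells were plated overnight at 37 C, exposed to compound for 30 min at 37 C, 5% CO2, then given acetylthiocholine plus Thiolite Green for 40 min at room temperature; thiocholine fluorescence (Ex/Em 490/520 nm) reports endogenous AChE activity.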

Assay [6] can be described thus: qHTS assay to identify small molecule agonists of the estrogen related receptor signaling pathway with the pleiotropic PPARgamma coactivator (PGC) from Tox21 10K library (AID 1224842). Note: nearly all actives have a fitted effect of over 15% in size. A digest of the protocol: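 PGC/ERR reporter cells (NTP line) were seeded 2,000 per well, rested 6 h at 37 C/5% CO2, then pin-dosed with compounds in DMSO for 18 h at 37 C; luciferase read by One-Glo luminescence after 30 min at room temperature.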

The nature of assay [7]: qHTS assay to identify small molecule agonists of the estrogen related receptor (ERR) signaling pathway from Tox21 library (AID 1224849; calls by dose curve; note: nearly all actives have a fitted effect of over 15% in size). To be noted: ERR reporter cell line, ONE-Glo luciferase, 18 h; at 92.4 µM (top of the series) unless noted. A digest of the protocol: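 ERR reporter cell line (NTP) seeded, rested 6 h at 37 C/5% CO2, then pinned with Tox21 compounds in DMSO. After 18 h at 37 C, ONE-Glo luciferase luminescence was read following 30 min at room temperature.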

Assay [8] in a line: A CellTox Green Cytotoxicity Assay to monitor cytotoxicity in HEK293 cells - 0 hour (AID 1224869). Note: nearly all actives have a fitted effect of over 50% in size. The procedure, abridged: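 HEK293 cells premixed with CellTox Green dye were seeded at 600 cells/well and left 5 h at 37 C/5% CO2 before pin transfer of 23 nL compound in DMSO. Fluorescence from dye bound to dead-cell DNA was read during 40 h treatment.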
The nature of assay [9]: A CellTox Green Cytotoxicity Assay to monitor cytotoxicity in HepG2 cells - 0 hour (AID 1224882). Note: nearly all actives have a fitted effect of over 35% in size. The procedure, abridged: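 HepG2 cells were seeded together with the CellTox Green dye at 600 cells/well, left 5 h at 37 C/5% CO2, then given compounds in DMSO. Fluorescence from dye bound to dead-cell DNA was read repeatedly over 40 h of treatment at 37 C.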
Assay [10] is described as follows: qHTS assay to identify small molecule HDAC inhibitors (AID 1259364). Note: top concentration of the series differs between compounds; nearly all actives have a fitted effect of over 45% in size. The procedure, abridged: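 Wild-type HCT-116 cells were plated overnight, exposed to compounds for 2 h at 37 °C, then given HDAC-Glo class I/II luminogenic reagent for 30 min at room temperature before luminescence was read.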
The nature of assay [11]: qHTS assay to identify small molecule agonists of the sonic hedgehog signaling (Shh) pathway (AID 1259368; calls by dose curve; note: nearly all actives have a fitted effect of over 15% in size). A digest of the protocol: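 NIH/3T3-derived 3T3Gli1-Luc cells carrying a stably integrated Gli1 response element–firefly luciferase reporter were plated, left 4 hr at 37 C, then given compounds in DMSO for 24 hr. Luminescence was read 30 min after adding luciferase reagent.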

Assay [12] can be described thus: Caspase-3/7 induction in HepG2 cells by small molecules, qHTS assay (AID 1346978). Note: nearly all actives have a fitted effect of over 15% in size. A digest of the protocol:
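Wild-type HepG2 cells (2,000/well) were settled 5 h at 37 C, 5% CO2, then exposed to compounds in DMSO for 17 h. Caspase-3/7 activity was read by luminescence 30 min after adding Caspase-Glo 3/7 reagent at room temperature.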

A short description of assay [13]: Caspase-3/7 induction in CHO-K1 cells by small molecules, qHTS assay (AID 1346980). Note: nearly all actives have a fitted effect of over 15% in size. The procedure, abridged:
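Wild-type cells were seeded at 1,500 per well and settled 5 hr at 37 C, 5% CO2, then exposed to DMSO-dissolved compounds for 17 hr. Caspase-Glo 3/7 reagent was added, and luminescence was read after 30min at room temperature.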

Assay [14] deals with Acetylcholinesterase (Homo sapiens) (UniProt P22303). As to the kind of experiment: Acetylcholinesterase (AChE) small molecule antagonists: enzyme-based qHTS assay with human liver microsomes (AID 1347399; calls by dose curve; note: nearly all actives have a fitted effect of over 60% in size). To be noted: Potency: qHTS inhibition; outcome: qHTS inhibition. The procedure, abridged:
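Recombinant human AChE (50 mU/mL in the enzyme mix) and human liver microsomes (0.25 mg/mL final) were preincubated with compound and NADPH (0.25 mg/mL final) for 30 min at 37 C. Acetylthiocholine/DTNB was then added; thiocholine was read colorimetrically after 10 min at room temperature.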

The nature of assay [15]: qHTS assay to identify small molecule antagonists of the estrogen related receptor (ERR) signaling pathway - cell viability counter screen (AID 1224818).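 Note: viability measured after 17.5 h of compound exposure.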 The procedure, abridged: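 ERR reporter cells plated 6 h at 37 C/5% CO2, then compounds in DMSO pin-transferred and incubated 17.5 h at 37 C. Viability read as CellTiter-Fluor fluorescence after 30 min at 37 C.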
The nature of assay [16]: qHTS assay to identify small molecule antagonists of the estrogen related receptor (ERR) signaling pathway (AID 1224819;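 note: luminescence from an ERR-driven luciferase reporter measured with One-Glo reagent; nearly all actives have a fitted effect of over 50% in size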). The procedure, abridged:
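ERR reporter cells were plated at 2,000 cells/well and left 6 h at 37 C/5% CO2 before pin-tool transfer of compounds in DMSO. After 18 h at 37 C, One-Glo was added and luminescence was read 30 min later at room temperature.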

Assay [17] is described as follows: qHTS assay to identify small molecule agonists of the estrogen related receptor (ERR) signaling pathway (AID 1224820). The procedure, abridged: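 Quantitative HTS of the LOPAC library used NTP ERR reporter cells treated 18 h at 37 C. Signal is luminescence after One-Glo addition and a 30 min room-temperature incubation.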
Assay [18] deals with estrogen-related receptor alpha (ERRalpha) with PGC-1alpha coactivator, human. As to the kind of experiment: qHTS assay to identify small molecule antagonists of the estrogen related receptor signaling pathway with the pleiotropic PPARgamma coactivator (PGC) (AID 1224821; calls by dose curve). A digest of the protocol:
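Quantitative HTS for antagonism: PGC/ERR cells received compounds after 6 h attachment and were incubated 18 h at 37 C, with luminescence (One-Glo) as the endpoint.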

The nature of assay [19]: qHTS assay to identify small molecule antagonists of the estrogen related receptor signaling pathway with the pleiotropic PPARgamma coactivator (PGC) cell viability counter screen (AID 1224822). A digest of the protocol: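 PGC/ERR cells were seeded at 2,000 cells/well, rested 6 h at 37 C/5% CO2, then given compounds in DMSO by pin tool and incubated 17.5 h at 37 C. Viability came from CellTiter-Fluor fluorescence after 30 min.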

Values without a mark were called inactive. Inconclusive results are not listed. Calls of active or inactive are those of the source. Unless noted, calls come from the whole dose curve; as a rule, active = well fitted curve in the direction sought with a large enough effect in the repeat runs; inconclusive = weak or mixed curves; inactive = no such curve, though single readings can be large; an effect the other way counts as inactive or inconclusive.
% is set by controls: 0 for no effect and ±100 for the full control effect.

Aromatase (Homo sapiens), sequence (P11511 whole entry, looked up): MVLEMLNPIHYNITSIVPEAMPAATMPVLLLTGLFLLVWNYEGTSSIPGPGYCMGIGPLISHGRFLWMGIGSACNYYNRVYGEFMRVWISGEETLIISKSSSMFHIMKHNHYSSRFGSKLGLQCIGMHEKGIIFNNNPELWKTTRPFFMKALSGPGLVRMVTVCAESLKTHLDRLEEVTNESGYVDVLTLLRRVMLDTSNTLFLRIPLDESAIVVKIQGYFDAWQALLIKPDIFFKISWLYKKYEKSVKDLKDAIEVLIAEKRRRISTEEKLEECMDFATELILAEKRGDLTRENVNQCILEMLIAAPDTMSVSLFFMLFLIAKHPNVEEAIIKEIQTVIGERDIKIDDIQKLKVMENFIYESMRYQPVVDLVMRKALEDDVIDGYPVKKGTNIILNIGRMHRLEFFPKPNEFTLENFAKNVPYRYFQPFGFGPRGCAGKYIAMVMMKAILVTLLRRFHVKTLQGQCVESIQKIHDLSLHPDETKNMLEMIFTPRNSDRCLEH
Aryl hydrocarbon receptor (Homo sapiens), sequence (P35869 whole entry, looked up): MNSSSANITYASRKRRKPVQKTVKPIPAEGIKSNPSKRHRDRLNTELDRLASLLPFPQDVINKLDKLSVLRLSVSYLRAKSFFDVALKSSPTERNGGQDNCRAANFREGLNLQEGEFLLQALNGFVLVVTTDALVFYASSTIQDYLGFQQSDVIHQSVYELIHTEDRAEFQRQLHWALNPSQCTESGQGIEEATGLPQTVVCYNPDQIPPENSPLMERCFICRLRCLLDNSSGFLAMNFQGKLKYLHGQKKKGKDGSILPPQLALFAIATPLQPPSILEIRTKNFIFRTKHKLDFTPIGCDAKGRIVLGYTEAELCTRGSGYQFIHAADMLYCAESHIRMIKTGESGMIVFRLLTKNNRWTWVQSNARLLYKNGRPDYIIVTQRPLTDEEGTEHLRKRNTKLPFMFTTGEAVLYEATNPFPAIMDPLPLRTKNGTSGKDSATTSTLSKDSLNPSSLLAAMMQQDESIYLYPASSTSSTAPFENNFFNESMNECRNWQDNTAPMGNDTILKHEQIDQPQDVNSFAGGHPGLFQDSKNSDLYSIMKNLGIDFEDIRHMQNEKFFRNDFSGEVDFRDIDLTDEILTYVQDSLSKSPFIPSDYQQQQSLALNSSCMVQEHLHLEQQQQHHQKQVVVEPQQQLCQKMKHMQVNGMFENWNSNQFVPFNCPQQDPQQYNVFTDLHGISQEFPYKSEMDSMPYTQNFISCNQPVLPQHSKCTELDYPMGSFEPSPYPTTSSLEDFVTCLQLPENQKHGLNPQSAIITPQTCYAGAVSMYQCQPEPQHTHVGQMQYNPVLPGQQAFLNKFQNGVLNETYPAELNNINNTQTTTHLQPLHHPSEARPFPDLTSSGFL
Acetylcholinesterase (Homo sapiens), sequence (P22303 whole entry, looked up): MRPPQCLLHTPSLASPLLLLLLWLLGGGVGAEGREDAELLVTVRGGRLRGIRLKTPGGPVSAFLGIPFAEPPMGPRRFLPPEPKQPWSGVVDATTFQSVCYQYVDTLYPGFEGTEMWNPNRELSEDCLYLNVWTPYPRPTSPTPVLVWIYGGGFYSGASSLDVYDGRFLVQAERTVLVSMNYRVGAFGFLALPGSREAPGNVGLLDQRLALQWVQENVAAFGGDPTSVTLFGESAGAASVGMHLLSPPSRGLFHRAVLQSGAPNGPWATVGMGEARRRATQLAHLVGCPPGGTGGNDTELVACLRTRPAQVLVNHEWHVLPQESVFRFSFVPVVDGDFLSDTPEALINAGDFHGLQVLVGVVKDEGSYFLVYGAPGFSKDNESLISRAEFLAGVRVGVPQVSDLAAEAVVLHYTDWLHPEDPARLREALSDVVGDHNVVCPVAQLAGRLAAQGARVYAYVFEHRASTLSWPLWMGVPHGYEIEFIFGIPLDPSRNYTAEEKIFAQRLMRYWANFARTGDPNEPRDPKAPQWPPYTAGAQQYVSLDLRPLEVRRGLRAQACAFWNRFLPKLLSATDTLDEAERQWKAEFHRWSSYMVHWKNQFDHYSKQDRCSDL

For `Brc1c2ccccc2c(Br)c2ccccc12`, the results for the activity, negative = inhibition (in the assay with Aromatase (Homo sapiens); in [2]; in assay [3]) were 2.07% [at 8.47 µM], 4.27% [at 8.39 µM] and 0.841% [at 10.5 µM], respectively. For the same compound, the activation in [1] was -3.68% [at 8.47 µM]. Further, the values for the activity change, negative = inhibition in [4] and in assay [5] were 0.273% [at 10.5 µM] and 6.02% [at 10.5 µM], respectively.
Regarding `N#Cc1cc([N+](=O)[O-])ccc1N`, the Potency result in [2], in assay [6], in [8], in assay [9], in assay [12] and in [3] was “inactive” throughout. The Potency result in [4], in assay [5] and in assay [14] was “inactive” each time. Besides, in assay [7], the activity change, positive = activation is -2.3%. In addition, the compound was classed as inactive in assay [10], in assay [11] and in assay [13].
As to `CC1COC(Cn2cncn2)(c2ccc(Oc3ccc(Cl)cc3)cc2Cl)O1` (configuration not stated), the Potency with Aromatase (Homo sapiens) was 30.6 µM (active). Further, the Potency entry in assay [1], in assay [2], in assay [6], in assay [8], in assay [9] and in assay [12] was “inactive” each time. Moreover, the Potency entry in assay [3], in assay [4], in assay [5] and in assay [14] was “inactive” in each case. In addition, the activity change, positive = activation in assay [7] was -64.8%. The compound was classed as inactive in [10], in assay [11] and in [13].
With `Cc1c(N)cccc1[N+](=O)[O-]`, the Potency entry (with Aromatase (Homo sapiens); in assay [2]; in assay [3]; in [4]; in assay [5]; in [14]) was “inactive” throughout.
On to `O=C1OC(=O)c2c(Cl)c(Cl)c(Cl)c(Cl)c21`, for which the Potency entry (in the assay with Aromatase (Homo sapiens); in assay [1]; in [2]; in assay [12]; in assay [3]; in [4]) was “inactive” each time. Moreover, the Potency entry in assay [5] and in [14] was “inactive” in each case. Moreover, in assay [7], the activity change, positive = activation was -2.98%.
In the case of `O=[N+]([O-])c1c(Cl)c(Cl)cc(Cl)c1Cl`, the Potency result in assay [1], in [2], in assay [15], in [16], in [17] and in assay [18] was “inactive” each time. Besides, the Potency result in assay [19], in assay [6], in assay [9], in assay [12], in [3] and in [4] was “inactive” throughout. Besides, the Potency result in assay [5] and in [14] was “inactive” each time. Also, the activity change, positive = activation in assay [7] is 0.621%. Besides, the call in [10], in [11] and in assay [13] was inactive.
As to `COc1cc(OC)c(OC)cc1C=O`, in the assay with Aromatase (Homo sapiens), the Potency was 44.4 µM (active). Moreover, the Potency result in assay [15], in [16], in assay [17], in assay [18], in assay [19] and in assay [6] was “inactive” each time. For the same compound, the Potency result in [8], in assay [9], in [12], in assay [3], in assay [4] and in assay [5] was “inactive” throughout. In addition, the Potency result in [14] is “inactive”. Moreover, the activity change, positive = activation in assay [7] is -39.3%. Besides, the outcome in [10], in [11] and in assay [13] was inactive.
In the case of `CCC(C)=O`, the Potency result (in the assay with Aromatase (Homo sapiens); in [2]; in [3]; in assay [4]; in assay [5]; in assay [14]) was “inactive” throughout. In addition, the activity change, positive = activation in assay [7] is -6.3%.
